Compound activity from PubChem.
Most compounds without a hit are left out; they make up all but 12% or so of the library.
G9a block = blocks human histone lysine methyltransferase G9a; 350,000 compounds, 8.8% hits; Q96KQ7; G9a H3K9 monomethylation, AlphaScreen, 2 h; Potency, µM (series often up to 102 µM), usual class: inhibitors; further: nearly all actives have a fitted effect of over 75% in size
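AlphaScreen read-out: biotin-H3K9 peptide (500 nM) methylation by 20 nM enzyme with 20 uM SAM, 2 h at room temperature after 15 min compound preincubation; anti-monomethyl H3K9 antibody plus donor/acceptor beads, 10 min dark.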
PLK1 PBD inh = inhibitors of human PLK1 polo-box domain binding. P53350. Plk1 PBD binding of FITC phosphopeptide, fluorescence polarization. Potency, µM, actives largely listed as inhibitors. 360,000 compounds, 2.8% hits; further: series mostly up to about 57 µM; nearly all actives have a fitted effect of over 65% in size
BAZ2B block = inhibitors of human BAZ2B bromodomain. Q9UIF8. AlphaScreen BAZ2B-H3K14Ac peptide displacement. Potency, µM (series often up to 114 µM), usual class: inhibitors. 360,000 compounds, 4.4% hits. AID 504333; further: nearly all actives have a fitted effect of over 60% in size
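Inhibition is scored as reduced AlphaScreen emission. The BAZ2B/b-H3(5-23)K14Ac complex (50 nM each) in PBS pH 7.4, 0.01% Tween-20 meets compound (up to 110 uM) for 30 min at RT before bead addition.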
Sfp PPTase inh = Sfp phosphopantetheinyl transferase inhibition; 310,000 compounds, 3.5% hits; Biochemical Sfp PPTase activity, qHTS; Q9F4F7; Potency, µM, usual class: inhibitors; AID 1490;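 further: the enzyme is Sfp with the accession as filed and its product quenches rhodamine fluorescence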
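Compounds were incubated with enzyme (final 15 nM) for 15 min at room temperature before substrate addition started the reaction. Fluorescence at 525 nm excitation, 598 nm emission was recorded immediately and after 30 minutes.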
JMJD2A Tudor inh = JMJD2A Tudor domain (human) inhibition | AlphaScreen JMJD2A-Tudor / H3K4me3 peptide binding | Potency, µM (top dose mostly 114 µM), most hits filed as inhibitors | 390,000 compounds, 4.4% hits | AID 504339; further: nearly all actives have a fitted effect of over 50% in size
HP1b binding inh = HP1-beta chromodomain-methylated histone interaction inhibition | P83916 | AlphaScreen HP1-beta / biotin-H3K9me3 peptide binding | Potency, µM (highest dose often 114 µM), usual class: inhibitors | 390,000 compounds, 0.56% hits | AID 540317; further: nearly all actives have a fitted effect of over 70% in size
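Compound inhibition of the preformed complex between 50 nM HP1-beta and 50 nM biotinylated H3K9me3 peptide was read by AlphaScreen. Buffer was PBS pH 7.4 with 0.01% Tween-20. Incubations ran 30 min at room temperature, with 10 ug/mL donor/acceptor beads.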
A number is an active result; . = inactive; ? = inconclusive; / = no result given; [ ] = dose if it differs, or a comment. The call rests on the fitted dose curve; in most records, active means well fitted curve in the direction sought with a large enough effect; inconclusive means small, poorly fitted or top-dose-only effect, or another doubt; inactive means no such curve, though single readings can be large; an effect the other way counts as inactive or inconclusive.

SMILES	G9a block	PLK1 PBD inh	BAZ2B block	Sfp PPTase inh	JMJD2A Tudor inh	HP1b binding inh
CC(C)Sc1nc2[nH]ncc2c(=O)[nH]1	35.5µM	.	.	50.1µM	.	.
O=C(NCc1ccccc1Br)c1ccncc1	.	.	.	.	.	.
C=CCn1cccc(C(=O)Nc2ccc(C)c(C)c2)c1=O	.	27µM	.	.	?	.
COc1ccccc1-c1nc(CNC(=O)Nc2ccccc2)c(C)o1	.	/	.	/	.	.
COc1cc(C#Cc2c(-c3cncn3C)n(C)c3ccc(-c4ccc(OC)c(OC)c4)cc23)cc(OC)c1	.[0.501 µM]	.	?	/	45µM	.
C[C@@](Cc1ccccc1)(NC(=O)CN)c1ccccc1	.[12.7 µM]	/	/	.	/	/
O=C(Cn1c(=O)nc(-c2ccccc2F)c2cc(Cl)ccc21)N1CCN(c2ccccc2F)CC1	.	/	.	/	.	.
O=C(COCc1cc(-c2cccs2)on1)N1CCN(c2ccc(F)cc2)CC1	.	/	.	/	.	.
CCOC(=O)c1[nH]c2c(c1Cc1ccccc1)C(=O)CC(c1ccc(Cl)cc1)C2 (centres undefined)	.	/	.	/	.	.
O=C(Nc1nnc(-c2cccs2)s1)C1CC1	22.4µM	.	.	.	.	.
Cc1ccc(NC(=O)C(Cc2c[nH]c3ccccc23)NC(=O)OC(C)(C)C)c(C)c1 (centres undefined)	.	/	.	/	.	.
COc1ccccc1NC(=S)NNC(=O)c1ccccc1	/	.	/	/	.	.
CCOc1ccc(S(=O)(=O)N(CC(=O)Nc2cccnc2)c2ccccc2)cc1	.	/	.	/	.	.
O=C(CSc1nnc(-c2ccc(O)cc2)n1Cc1ccco1)c1ccccc1	50µM	.	.	?	.	.
CCN(CC)c1ccc(NC(=O)C2COc3ccc(OC)cc3C2)c(C)c1 (centres undefined)	7.94µM	/	.	/	.	.
CC(C)n1c(CSCc2ccc(Cl)cc2Cl)n[nH]c1=S	13µM	?	?	.	.	.
COC(=O)c1c(C)[nH]c(O)c1C=Nc1ccc(C(C)C)cc1	?	.	35.5µM	.	44.7µM	?
Cc1ccc(C)c(N2CCN(c3c(CN4CCCC4)c(=O)oc4ccccc34)CC2)c1	.	/	.	/	.	.
CCOC(=O)[C@]12CCC=C1N(Cc1ccc(Cl)cc1Cl)C(=O)[C@H](CC(=O)NCc1cccc(C(F)(F)F)c1)C2	/	.	/	/	/	/
COc1ccc2c(c1)sc1ncc(C(=O)NCc3ccc(OC(C)C)cc3)c(=O)n12	.	/	.	/	.	.
O=C(Nc1ccn(CCCNC2CCN(Cc3ccccc3)CC2)c(=O)n1)OCc1ccccc1	/	.	/	/	/	/
COc1cc(CC(=O)Nc2ccc(S(=O)(=O)N(C)C)cc2)cc(OC)c1OC	50µM	.	.	.	.	.
COc1cccc(-c2nc(CCl)cs2)c1	?	.	.	.	.	.
CC(=O)c1ccc(OCc2cc(C(=O)NC3CCCCC3)no2)cc1	.	.	.	.	.	.
CC(C)N1CCN(C(=O)c2cccc(Cl)c2)CC1	25µM	.	?	.	14µM	?
SMILES	G9a block	PLK1 PBD inh	BAZ2B block	Sfp PPTase inh	JMJD2A Tudor inh	HP1b binding inh
COc1cc(-c2cc(OC)c(O)c(OC)c2)cc(OC)c1O	/	.	/	/	.	?
Cc1ccc(Oc2nc(CN3CCOCC3)nc3sc4c(c23)CCC(C)C4)cc1 (centres undefined)	79µM	.	?	?	?	.
O=C1CSC(=S)N1N=C1CCCCCC1	?	.	.	17.8µM	.	.
COc1ccc(OC)c(NC(=O)CN2C(=O)CCc3cc(S(=O)(=O)N4CCCCC4)ccc32)c1	.[12.7 µM]	/	.	/	.	.
COc1cccc(C2Nc3ccc4ccccc4c3C3=C2C(=O)CCC3)c1O (centres undefined)	.	.	.	.	.	.
CNC(=O)c1ccc(NC(=O)Cc2ccc(S(=O)(=O)N3CCOCC3)s2)cc1	44.7µM	.	.	/	.	.
O=C(N/N=C/c1cc(Cl)cc([N+](=O)[O-])c1O)c1ccccc1NS(=O)(=O)c1cccs1	/	?	.	.	56µM	?
